# CYP2C9 inh: blockers of cytochrome P450 2C9 activity – biochemical, luminescence, ADME assay, primary screen; P11712; CYP2C9 Supersomes, luciferin-H conversion; inhibition, % at 5 µM; hit rate 20% among 96,000; AID 777, 2007;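 active = blocking of liver enzyme CYP2C9 beyond about 50% at 5 µM, limit read from the data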
# CYP2C19 act: human CYP2C19 activators, primary screen, biochemical, luminescence. activation factor at 5 µM. recombinant CYP2C19, luciferin-H EGE luminescence; stronger effect = higher value; 0 = fully inhibited enzyme, 1 = untreated enzyme. 96,000 tested, under 10 active. Cytochrome P450 2C19 (Homo sapiens), P33261;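 active = activation factor of at least 2 at 5 µM in the primary screen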;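 note: 0 = wells with 2.5 mM tranylcypromine and 1 = vehicle-only wells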
# PLAP act: PLAP enzyme activators, biochemical, luminescence, HTS | purified PLAP enzyme, luminescent substrate read-out; stronger effect = higher value | activation fold at 20 µM | hit rate 1.2% among 96,000; in the data active = activation fold above about 2
# Target sequence (P05187 whole entry, looked up): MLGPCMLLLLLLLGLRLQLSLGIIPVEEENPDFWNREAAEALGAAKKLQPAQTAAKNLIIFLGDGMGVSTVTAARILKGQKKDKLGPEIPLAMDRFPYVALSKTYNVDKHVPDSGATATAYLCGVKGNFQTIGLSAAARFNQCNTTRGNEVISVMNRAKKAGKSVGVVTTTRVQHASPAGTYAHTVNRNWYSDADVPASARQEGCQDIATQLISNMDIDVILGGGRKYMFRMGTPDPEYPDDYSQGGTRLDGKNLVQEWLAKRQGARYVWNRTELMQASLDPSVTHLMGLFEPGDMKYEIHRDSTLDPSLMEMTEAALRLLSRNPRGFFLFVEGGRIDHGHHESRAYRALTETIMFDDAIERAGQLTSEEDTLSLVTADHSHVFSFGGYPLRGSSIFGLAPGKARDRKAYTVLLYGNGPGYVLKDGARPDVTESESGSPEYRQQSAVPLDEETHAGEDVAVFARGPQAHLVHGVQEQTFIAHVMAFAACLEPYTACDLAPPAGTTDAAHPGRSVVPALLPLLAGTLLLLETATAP
# CYP2C9 activ: human CYP2C9 activators, primary screen, biochemical, luminescence. Cytochrome P450 2C9 (Homo sapiens), P11712. recombinant CYP2C9, luciferin-H conversion; stronger effect = higher value; factor 1 = untreated enzyme, 0 = blocked. hit rate 1.4% among 96,000. AID 1024, 2008. activation factor at 5 µM;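 active = activation factor of 2 or more for CYP2C9 at a 5 µM dose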;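 note: 0 = sulfaphenazole-blocked wells and 1 = vehicle-only wells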
# CYP2C19 inh: blockers of cytochrome P450 2C19 activity – biochemical, luminescence, ADME assay, primary screen | P33261 | CYP2C19 Supersomes, luciferin-H EGE luminescence, 30 min | inhibition, % at 5 µM | hit rate 21% among 96,000;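 active = CYP2C19 inhibition above a set limit at 5 µM in the primary screen, cut at about 50% in these data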;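 note: plate controls were negative control wells for no effect and 2.5 mM tranylcypromine positive control for full effect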
# * = called active by the depositor; x = not tested or not shown. Shown are actives, neighbours in structure and some others; about 31% of the full set was active somewhere.
SMILES,CYP2C9 inh,CYP2C19 act,PLAP act,CYP2C9 activ,CYP2C19 inh
O=C(CCCOc1ccccc1)Nc1nncs1,82.6*,0,1.3,0.2,97.0*
CS(=O)(=O)N(CCc1ccccc1)CC(=O)NCc1ccc2c(c1)OCO2,30.9,0.7,1,0.7,30.6
CCOC(=O)c1ccc(N2Cc3ccccc3C2=N)cc1,84.7*,0.6,0.8,0.2,41.8
N=c1c(S(=O)(=O)c2ccc(Cl)cc2)cc2c(=O)n3ccccc3nc2n1CCN1CCOCC1,58.6*,0.6,1.3,0.4,39.6
Cc1ccc(S(=O)(=O)N(C)Cc2ccc(-c3nnc4n3CCC4)cc2)cc1,40.9,0.1,1.7,0.6,88.0*
CC(=O)N1CCc2cc3nc(C)cc(C)c3cc21,6.7,1,1,0.9,3.7
COCCNC(=O)CSc1nc2ccc(N3CCOCC3)cc2c(=O)n1CCc1ccccc1,64.2*,0.4,1.6,0.4,60.7*
CC1(C)CCCN(C(=O)c2coc(=O)c(Br)c2)C1,13.2,0.9,1.1,0.9,11.7
O=[N+]([O-])c1ccccc1S(=O)(=O)NCCC1=CCCCC1,6.6,0.7,0.8,0.9,27.9
CCCc1cc(NCC2CCCO2)n2c(nc3ccccc32)c1C#N (stereo unspecified),60.1*,1,1.4,0.4,1.6
Cc1cccc(OCC(=O)Nc2ccc(C(=O)NCc3cccnc3)cc2)c1,42.6,0.5,0.8,0.6,52.8*
Cc1cc(C)n(-c2nc(SCC(=O)Nc3nccs3)c3c4c(sc3n2)COC(C)(C)C4)n1,76.8*,0.6,1.3,0.2,37.8
O=C(Cc1cccs1)Nc1ccc(Cl)cc1,64.0*,0.1,0.9,0.4,94.4*
Cc1coc(NC(=O)CSc2nc(-c3ccncc3)cc(C(F)(F)F)c2C#N)n1,35.3,0.8,1,0.6,19.7
Cc1noc(/C=C/N(C)C)c1S(=O)(=O)NC1CCCCC1,29.7,0.7,1.1,0.7,25.5
CC(=O)C1=C(C)NC(SCC(=O)c2ccc(F)cc2)=C(C#N)C1c1ccco1 (stereo unspecified),79.7*,0,1.2,0.2,97.8*
CCCC(=O)Nc1ccccc1NC(=O)c1cc(OC)c(OC)c(OC)c1,71.2*,1,1.1,0.3,1.2
Cc1onc(-c2ccccc2)c1C(=O)NCCc1c[nH]c2ccccc12,56.4*,0.4,0.7,0.4,58.6*
CS(=O)(=O)N1CCN(C(=O)c2ccncc2)CC1,12.7,1,1.1,0.9,3.1
O=[N+]([O-])c1cccc(C(=Nc2ccccc2Cl)NO)c1,61.7*,0.1,0.9,0.4,87.4*
COC(=O)c1ccc(NC(=O)Nc2ccc(F)cc2)cc1,60.5*,0.5,0.8,0.4,47.9
COc1ccc(NC(=O)CSc2nc(C)c3c(c2C#N)CCCC3)cc1,21.0,0.8,0.9,0.8,19.9
CCOc1ccc(NC(=O)Cn2nnc(C(=O)NCCc3ccc(OC)c(OC)c3)c2N)cc1,78.8*,0.7,0.7,0.2,31.6
CCN(CC)S(=O)(=O)c1cccc(-c2nnc(SCc3nnc(-c4cccs4)o3)n2N)c1,75.8*,0.4,1.8,0.2,58.5*
COc1ccccc1N(CC(=O)NCc1cccnc1)S(C)(=O)=O,-9.1,0.7,1,1.1,28.0
SMILES,CYP2C9 inh,CYP2C19 act,PLAP act,CYP2C9 activ,CYP2C19 inh
COc1ccc(C)cc1NC(=O)CSc1nnc(-c2cc3cccc(OC)c3o2)n1N,19.4,0.9,1,0.8,8.0
COCc1cc(C)nc(SCC(=O)NCc2ccco2)c1C#N,17.4,0.6,0.8,0.8,37.5
Cc1cc2ccccc2c(=O)n1CC(=O)NCC1COc2ccccc2O1 (stereo unspecified),21.7,0.7,1,0.8,34.5
COc1cc(-c2nnc(SCc3cc(=O)oc4cc(C)ccc34)o2)cc(OC)c1OC,82.9*,0.3,1.8,0.2,66.2*
O=C(OCc1ccccc1F)c1ccc2c(c1)-c1ccccc1C2=O,-0.2,1.1,1,1,-9.8
CCOC(=O)c1cnn(-c2ccccc2)c1-n1cccc1C(=O)C(=O)Nc1ccc(OC)cc1,79.8*,0.7,1.2,0.2,29.7
CCOC(=O)c1[nH]c2ccc(OC)cc2c1NC(=O)CN1CCc2ccccc2C1,81.1*,0.2,1,0.2,76.7*
CCOC(=O)Cc1csc(NC(=O)CSc2nc3sc(C(=O)O)c(C)c3c(=O)[nH]2)n1,84.1*,0.9,1.5,0.2,11.2
CC1(C)CC(=O)c2cnc(N3CCc4ccccc4C3)nc2C1,17.4,0.9,1.1,0.8,11.3
O=C(NCc1ccc2c(c1)OCO2)c1c(O)c2cccc3c2n(c1=O)CCC3,71.9*,0.8,1.3,0.3,21.9
COc1ccc(CNC(=O)c2cc(C3CC3)on2)cc1,21.0,0.2,0.9,0.8,81.4*
COC(=O)c1cc(Br)c(=O)n(CC(C)C)c1,6.3,0.7,1.1,0.9,27.0
Cc1cc(C(=O)N2CCN(c3ccccc3)CC2)c(C)o1,-4.8,0.6,1.1,1,38.5
CC(C)/C=C1\CCCCC1N(C)C(=O)NC(C)C (stereo unspecified),34.6,0.4,1.3,0.7,58.5*
O=C(NC1CCCc2ccccc21)C1CCN(S(=O)(=O)c2cnc[nH]2)CC1 (stereo unspecified),69.7*,0.6,1.8,0.3,44.3
O=C(Nc1cn(-c2ccccc2)nc1-c1cccs1)c1ccco1,35.2,0.6,1,0.6,37.0
Cc1ccc(C(=O)Cn2nnc3ccccc32)cc1C,13.1,0.9,0.7,0.9,12.5
CC1=CC(C)(C)Nc2cc(C)c(C)cc21,19.4,0.1,1,0.8,92.2*
COC(=O)c1ccccc1NC(=O)NCc1ccccn1,20.3,0.8,1.3,0.8,17.4
CCC(Sc1nc2ccccc2c(=O)n1CC1CCCO1)C(=O)NCc1cccnc1 (stereo unspecified),76.0*,0.9,0.9,0.2,12.6
Cc1cc(C(=O)N/N=C/c2cccc(OC(=O)c3ccco3)c2)n[nH]1,15.6,1,1.4,0.8,-4.4
CCOc1cc2[nH]c(=S)n(CCC(=O)NCc3ccc(OC)cc3)c(=O)c2cc1OCC,73.2*,1,1.5,0.3,3.0
O=C(Nc1ccc(Cl)cc1)c1cccnc1N1CCCCC1,78.4*,0.2,0.8,0.2,79.4*
O=C(O)CN1C(=O)COc2cc(S(=O)(=O)N3CCCC3)ccc21,11.2,1,1,0.9,-2.5
COCCn1c(C)cc(C(=O)COC(=O)CCN2C(=O)c3ccccc3C2=O)c1C,13.5,0.7,0.9,0.9,33.0
Cc1ccc(NC(=O)COC(=O)C2CCC(=O)N2)c(S(=O)(=O)N2CCOCC2)c1 (stereo unspecified),-74.8,1.1,1.1,1.7,-10.5
CCOC(=O)c1sc(NC(=O)/C=C/c2cnn(C)c2C)c(C(=O)OC(C)C)c1C,24.8,1,1.4,0.8,-2.4
